Results from PubChem BioAssay AID430 (Sanford-Burnham Center for Chemical Genomics, 2006).
The whole screen tested about 63,000 compounds, of which about 1,100 (1.7%) were called active. This excerpt belongs to a sample that is enriched for actives. Results with a measured potency or affinity are listed apart. Values without a mark were called inactive. Cut-off read from the data, not from the text of the source: active = cytotoxicity above about 50%; inactive = the rest.

assay: cytotoxicity in HPDE-C7 cells, cell-based, fluorescence, HTS (AID 430); details: HPDE-C7 pancreatic duct cells viability, at 10 µM, active compounds read high;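 note: cells exposed to compound for 48 hours before viability readout; 0% = vehicle and 100% = reference cytotoxic drug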

SMILES | cytotoxicity
C/C=C(\CS(=O)(=O)c1ccccc1)S(=O)(=O)c1ccccc1 | 35.4%
NS(=O)(=O)c1ccc(NC=C2C(=O)OC3(CCCCC3)OC2=O)cc1 | 6.2%
O=C(O)c1[nH]c2ccc(Cl)cc2c1CC(=O)N1CCN(C(=O)c2ccco2)CC1 | -1%
COc1ccc(C(=O)CSc2nnc(-c3ccco3)n2C)cc1 | -10.7%
c1ccc(CCc2nc(-c3ccccn3)no2)cc1 | 6.2%
Cc1nnc2n(Cc3ccccc3)c(=O)c3c4c(sc3n12)CN(Cc1ccccc1)CC4 | 11.3%
Cc1nnc(NC(=O)c2ccc(-c3cccc(C(F)(F)F)c3)o2)s1 | -13.1%
Cc1nnc(NC(=O)c2ccc(S(=O)(=O)N3CCCCCC3)cc2)o1 | 7.5%
Cc1ccc(C(N)=O)cc1S(=O)(=O)Nc1cccc(C)c1C | 18.4%
Cc1cc(NC(=O)CCc2ccc(C)o2)no1 | -11.8%
COc1ccccc1C1c2c(oc3ccc(Cl)cc3c2=O)C(=O)N1c1cc(C)on1 (stereo not given) | -14.3%
CCOC(=O)CSC1=C(C#N)C(c2ccc(Cl)cc2)CC(=O)N1 (stereo not given) | -16%
COc1ccccc1N1CCN(c2nc(-c3ccccc3)cc(C(F)(F)F)n2)CC1 | 10.1%
COC(=O)c1ccc(Cl)c(NC(=O)CN2CCOCC2)c1 | 0.1%
CCOC(=O)C1=C(c2ccccc2)NC(SCC(=O)Nc2ccccc2C)=C(C#N)C1c1ccco1 (stereo not given) | 32.9%
CC1CCCCC1NC(=O)CSc1nnc(COc2ccccc2Cl)o1 (stereo not given) | -6.2%
COc1ccc(Nc2oc(-c3ccccc3Cl)nc2C#N)cc1 | 57.9% (active)
Oc1ccccc1-c1nc(NCc2ccco2)c2ccccc2n1 | 0.8%
O=C(O)c1ccc(S(=O)(=O)c2ccc3c(c2)C(=O)N(CC2CCCO2)C3=O)cc1 (stereo not given) | -5.6%
CCn1[nH]c(=O)c(=Nc2c(C)n(C)n(-c3ccccc3)c2=O)cc1-c1ccc(Cl)cc1 | -9.8%

SMILES | cytotoxicity
Cc1cc(-c2ccccc2C(=O)O)on1 | -13.2%
Cc1nc2ccccn2c(=O)c1CCN1CCC(C(=O)c2ccc(F)cc2)CC1 | -14.3%
Cc1cccc(N2CCN(C(=O)c3ccc(Cl)c(S(=O)(=O)NCc4ccco4)c3)CC2)c1C | 65.8% (active)
COC(=O)CSc1nc(-c2cccs2)ccc1C#N | 29.9%
Cc1ccc(CNC(=O)c2cn(C3CCCCC3)c(=O)c3c2c2ccccc2n3C)o1 | -4%
COc1cc(OC)nc(NC(=O)COC(=O)C2CCCCC2)n1 | 8.7%
O=C(O)C1C2C=CC3(CN(Cc4ccccn4)C(=O)C13)O2 (stereo not given) | 63.6% (active)
O=C(OCc1nc2ccccc2s1)C1CCN(C2=NS(=O)(=O)c3ccccc32)CC1 | 1.1%
Cc1[nH]nc2c1C1(CCN(C(=O)c3ccccc3)CC1)C(C#N)=C(N)O2 | -19.1%
COc1cccc2sc(Nc3nc(-c4ccccn4)cs3)nc12 | 65.7% (active)
Cc1cccc(N(C(=O)Cn2nnc3ccccc32)C(C(=O)NCc2ccco2)c2ccncc2)c1 (stereo not given) | 5.1%
Cc1c(C(=O)NCCC2=CCCCC2)oc2ccc(S(=O)(=O)N3CCOCC3)cc12 | 52.5% (active)
CCOC(=O)N1CCN(C(=O)CSc2nnc(Cn3c(=O)sc4ccccc43)n2C)CC1 | -4.9%
COc1ccc(-c2n[nH]c(C)c2-c2cnn(-c3ccccc3)c2)c(O)c1 | 36.4%
Cc1cc(-c2csc(NC(=O)c3ccc(=O)n(C)n3)n2)c(C)n1CC1CCCO1 (stereo not given) | -8.1%
CCOC(=O)C1CCN(C(=O)Nc2ccccc2Cl)CC1 | 4%
CCOc1ccccc1NC(=O)Cn1nnc(C(=O)Nc2ccccc2Cl)c1N | 8.3%
CCCCCNC(=O)c1ccc2c(=O)n(CC3CCCO3)c(=O)[nH]c2c1 (stereo not given) | -2.3%
c1coc(-c2nc(-c3ccco3)c(-c3ccco3)nc2-c2ccco2)c1 | -9.1%
O=C(Oc1cccc(Oc2ccccc2)c1)N1CCOCC1 | -6.3%

SMILES | cytotoxicity
Cc1ccc(S(=O)(=O)c2c(C)nn(C(C)(C)C)c2OC(=O)c2ccco2)cc1 | 14.5%
CN(C)c1ccc(-c2nn3c(-c4ccncc4)nnc3s2)cc1 | -9.1%
C=CCN1C(=O)c2ccccc2Sc2ccc(C(=O)N3CCN(C)CC3)cc21 | -17.1%
O=C(Nc1nc2c(s1)COc1ccccc1-2)c1cccs1 | 9.6%
CCc1ccc(-c2nc(CN3CCC(C(=O)NCCN(CC)c4ccccc4)CC3)c(C)o2)cc1 | 47.3%
CC(=O)NC(c1ccco1)c1ccc2cccnc2c1O (stereo not given) | 31.1%
Cc1cccc(Nc2ccccc2)c1 | -12.8%
COc1ccc(S(=O)(=O)C(C#N)c2nc3ccccc3nc2N2CCCC(C)C2)cc1 (stereo not given) | 61.7% (active)
C=CCn1c(O)c(C(CC)=NCc2cccnc2)c(=O)[nH]c1=O | -2.2%
COc1ccc(Oc2cn[nH]c2-c2ccc(O)cc2O)cc1 | 9.4%
Cc1ccc(NS(=O)(=O)c2ccc(OCC(=O)NCc3ccco3)cc2)cc1 | 6.8%
Cc1cc(Cl)c2c(c1)[C@]1(C(=O)N2)[C@@H]2C(=O)N(Cc3ccccc3)C(=O)[C@@H]2[C@@H]2CCCN21 | -13.3%
CCC(C)NC(=O)NC1C(NC(=O)NC(C)CC)N(C)C(=O)N1C (stereo not given) | -7.6%
CCOc1ccc2[nH]c(=O)c(CN(Cc3cccs3)C(CC)c3nnnn3C(C)(C)CC)cc2c1 (stereo not given) | 59% (active)
O=C(CC1COc2ccccc2O1)NC1CCCCC1 (stereo not given) | -3.9%
COc1ccc(C(=O)CSc2nnc(-c3cc4ccccc4cc3O)n2Cc2ccco2)cc1 | 55.6% (active)
NC1=NC(c2ccccc2Cl)n2c(nc3ccccc32)N1 (stereo not given) | 7%
COc1ccccc1S(=O)(=O)Cc1ccc(C(=O)NCCN(C)C)o1 | 8%
C=CCn1cnc2c(c1=O)c1nc3ccccc3nc1n2-c1ccccc1 | 1.4%
CCN1CCN(C(=O)c2nn(-c3ccc(OC)cc3)c(=O)c3c2c2ccccc2n3C)CC1 | -10.7%
